Results on eight compounds are retold here after PubChem BioAssay (NCI).

This is part of a sample that, as a whole, favours compounds with a hit. Of some 83,000 tested, about 20% had one in any assay.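 Each cell line was grown in a 96-well plate and treated with one concentration of compound for 48 hours. Values below 10 were considered active.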 Unmarked numbers belong to inactive results. Calls of active or inactive are those of the source.

Common to all, as to assay: NCI-60 one-dose screen, 48 h (100 = growth as untreated, 0 = no growth, -100 = all killed)
Details in all cases: 10 µM unless noted

Test [1] concerns SK-MEL-2 melanoma.
For test [2], the system named is SN12C renal.
Test [3] concerns TK-10 renal.
Test [4] has as its system ACHN renal.
The test system of test [5] is CAKI-1 renal.
Test [6] deals with A498 renal.
Test [7] relates to CCRF-CEM leukemia.
The subject of test [8] is MOLT-4 leukemia.
In test [9] the test system is SR leukemia.
In test [10] the test system is RPMI-8226 leukemia.
Test [11] concerns OVCAR-8 ovarian.
The subject of test [12] is OVCAR-5 ovarian.
For test [13], the system named is OVCAR-4 ovarian.
Test [14] concerns SK-OV-3 ovarian.
Test [15] has as its system IGROV1 ovarian.
Test [16] relates to OVCAR-3 ovarian.
The subject of test [17] is HS 578T breast.
Test [18] relates to NCI/ADR-RES ovarian.
In test [19] the test system is EKVX NSCLC.
For test [20], the system named is UO-31 renal.

In the case of `CCOC(=O)CCN(c1c(Cl)ssc1=O)C(C)C`, the growth is 96.4% in test [1]; 114% in test [2]; 129% in [3]; 118% in test [4]; 124% in test [5]; 106% in [6]. Besides, the growth in test [7] was -34.9% (active); in test [8], -14.5% (active); in test [9] it was 134%; in test [10], 105%; in test [11] it was 97.2%; in test [12], 87.2%. Also, the growth is 106% in test [13]; 116% in test [14]; -5.46% (active) in [15]; 128% in test [16]; 103% in [17]; 105% in [18].
Take `C1=C(Cc2ccccc2)n2cnc3ncnc(c32)S1`: the growth was 75% in test [1]; 86.4% in [2]; 28.6% in test [3]; 87.2% in [4]; 39.6% in test [5]; 99.6% in [6]. The growth was 58.9% in test [7]; 31.2% in test [8]; 36.8% in test [9]; 28% in test [10]; 73.5% in test [11]; 70.5% in test [12]. The growth in test [13] was 40.1%; in test [14] it was 19.7%; in test [15], 86.8%; in test [16], 15.8%; in [17], 75.3%; in [18], 56.7%.
Take `COCCCNS(=O)(=O)c1ncnc2nc[nH]c12`: the growth in test [1] is 147%; in [2], 114%; in test [3], 140%; in [5], 101%; in test [6] it was 87%; in test [7], 101%. For the same compound, the growth in test [8] was 102%; in [9] it was 108%; in test [10], 107%; in test [12] it was 100%; in test [13] it was 113%; in [14] it was 121%. The growth in test [15] was 142%; in [16], 102%; in test [17], 104%; in [18], 99.5%.
With `CCN(CC)CCOCC[C@H]1CC[C@H]2[C@@H]3[C@H](C)Cc4cc(OS(N)(=O)=O)ccc4[C@H]3CC[C@]12C`, the growth was -23.4% (active) in test [19]; -62.9% (active) in test [2]; -80.8% (active) in [20]; -56.8% (active) in [3]; -65.9% (active) in [4]; -73.9% (active) in test [5]. Also, the growth was -91.6% (active) in [6]; -26.8% (active) in test [7]; -52.2% (active) in [8]; -56.4% (active) in [10]; -50.1% (active) in [12]; 8.49% (active) in [13]. Also, the growth in test [14] is -94.8% (active); in test [16], -86.5% (active); in test [17] it was -44.6% (active); in [18], -70.2% (active).
Regarding `CCCCCCCCCCCCCCCCCC1=NC(C)(CO)CO1` (centres undefined), the growth in test [1] was 91.3%; in test [2], 94.2%; in test [3], 87.1%; in [4] it was 91%; in test [5] it was 85.5%; in test [6], 104%. The growth in [8] was 93.8%; in [9], 118%; in [10] it was 86.7%; in [11] it was 97.6%; in test [14] it was 97.8%; in test [15], 101%. The results for the growth in test [16], in [17] and in [18] were 95.3%, 92.5% and 85.8%, respectively.
Take `COc1cc2c(cc1OC)C(CC1(O)CCCCC1)N(S(=O)(=O)c1ccc(C)cc1)CC2` (centres undefined): the growth is 6.69% [100 µM] (active) in [1]; 42.3% [100 µM] in test [2]; 40.9% [100 µM] in [3]; 18.5% [100 µM] in test [4]; 22% [100 µM] in test [5]; 0.608% [100 µM] (active) in test [6]. For the same compound, the growth was 3.12% [100 µM] (active) in test [8]; -10.4% [100 µM] (active) in [9]; 16.7% [100 µM] in test [10]; 26.8% [100 µM] in test [11]; 76.2% [100 µM] in test [12]; 25.4% [100 µM] in test [13]. In addition, the growth is 80% [100 µM] in test [14]; 53.6% [100 µM] in [15]; -15.5% [100 µM] (active) in [16]; 57.3% [100 µM] in test [17]; 34.5% [100 µM] in test [18].
Regarding `O=C(/C=C/c1cccc(O)c1)c1cccc(-n2cc(-c3ccccc3)[nH]c2=O)c1`, the growth in test [19] was 66.8%; in test [2] it was -12.9% (active); in [20] it was -73.5% (active); in test [3], 12.4%; in test [4], -75.8% (active); in [5], 8.38% (active). Also, the growth was 90.6% in test [6]; -3.86% (active) in [7]; -7.37% (active) in [8]; -45.4% (active) in test [10]; 9.12% (active) in test [11]; -9.18% (active) in [12]. For the same compound, the growth in [13] is 20.2%; in test [14] it was 106%; in [15] it was -30.5% (active); in [16] it was -28% (active); in [17], 46%; in [18], 3.96% (active).
`CNc1nc(NC2CCCC2)nc(Sc2ccc(OC)cc2)n1`: the growth in test [1] is 9.28% [100 µM] (active); in test [2] it was 28.5% [100 µM]; in test [3], 42.1% [100 µM]; in test [4], 21% [100 µM]; in [5], 0.0278% [100 µM] (active); in test [6] it was 10.1% [100 µM]. Further, the growth in test [8] is -5.92% [100 µM] (active); in test [9] it was -0.593% [100 µM] (active); in test [10], -11.2% [100 µM] (active); in test [11], 20.2% [100 µM]; in test [12], 59.5% [100 µM]; in [13], 36.9% [100 µM]. Besides, the growth in [14] is 74.9% [100 µM]; in test [15], 45.9% [100 µM]; in [16], -25.5% [100 µM] (active); in [18], 11.9% [100 µM].
